Source: PubChem (National Center for Advancing Translational Sciences (NCATS))
PLK1 PBD inh = PLK1 (human) polo-box domain binding inhibition; P53350; 360,000 tested, 2.8% active; Potency, µM, for the others: max response, negative = inhibition, usual class: inhibitors; Plk1 PBD binding of FITC phosphopeptide, fluorescence polarization; AID 720504; further: series mostly up to about 57 µM; on the % scale 0 is the no-effect control and ±100 the full control effect; nearly all actives have a fitted effect of over 65% in size
USP1 inh = inhibitors of human USP1/UAF1 deubiquitinase. recombinant USP1/UAF1, Ub-Rhodamine cleavage fluorescence. Potency, µM (titrated, usually from 57.1 µM), without a hit: top-dose activity change, negative = inhibition, usual class: inhibitors. 390,000 tested, 0.23% active. AID 743255; further: on the % scale 0 is the no-effect control and ±100 the full control effect; nearly all actives have a fitted effect of over 60% in size
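USP1/UAF1 complex (1 nM) preincubated 15 min at room temperature with compound, then Ub-Rho substrate (150 nM final) added. Kinetic fluorescence at 480/540 nm over 6 reads at 60 s intervals; 50 mM HEPES pH 7.8, 0.5 mM EDTA, 0.1 mg/ml BSA, 1 mM TCEP, 0.01% Tween-20.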
VDR inhibitor = vitamin D3 receptor (human) inhibition; P11473; VDR-SRC2-3 peptide fluorescence polarization, 2 h; Potency, µM, inactives show max response, negative = inhibition, hits mostly inhibitors; 400,000 tested, 0.93% active; AID 504847; further: on the % scale 0 is the no-effect control and ±100 the full control effect
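Measured by FP: displacement of SRC2-3 coactivator peptide from VDR by library compounds, following a two-hour ambient incubation.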
KAT2A inh = GCN5L2 (KAT2A) acetyltransferase inhibition; Q92830; GCN5L2 HAT assay, ThioGlo1 CoA-SH fluorescence; Potency, µM (highest dose often 58.9 µM), without a hit: at the top dose activity change, negative = inhibition, hits mostly inhibitors; 390,000 tested, 0.21% active; further: on the % scale 0 is the no-effect control and ±100 the full control effect
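Enzyme at 20nM final was mixed with library compounds for 15 min at room temperature. Peptide H3(1-25) at 75uM, acetyl-CoA at 70uM and ThioGlo1 at 50uM were then added. Plates were read immediately and after 20 min (Ex340nm/Em540nm).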
TSG101-PTAP inh = blocks PTAP/TSG101 interaction to inhibit HIV-1 budding; Q99816; Fluorescence polarization, FITC-PTAP peptide / Tsg101 binding; Potency, µM (series often up to 115 µM), for inactives: at the top dose activity change, negative = inhibition, actives largely listed as inhibitors; 340,000 tested, under 10 active; AID 493005; active means well fitted inhibition curve with a large enough effect in the main read-out, with a control signal flat, not every such curve was filed as active; inconclusive means small, poorly fitted or top-dose-only effect, or effect the other way, or a change in a side signal; inactive means no such curve, though single readings can be large or run the other way; further: % of control where 0% means no effect
Target sequence (Q99816 whole entry, looked up): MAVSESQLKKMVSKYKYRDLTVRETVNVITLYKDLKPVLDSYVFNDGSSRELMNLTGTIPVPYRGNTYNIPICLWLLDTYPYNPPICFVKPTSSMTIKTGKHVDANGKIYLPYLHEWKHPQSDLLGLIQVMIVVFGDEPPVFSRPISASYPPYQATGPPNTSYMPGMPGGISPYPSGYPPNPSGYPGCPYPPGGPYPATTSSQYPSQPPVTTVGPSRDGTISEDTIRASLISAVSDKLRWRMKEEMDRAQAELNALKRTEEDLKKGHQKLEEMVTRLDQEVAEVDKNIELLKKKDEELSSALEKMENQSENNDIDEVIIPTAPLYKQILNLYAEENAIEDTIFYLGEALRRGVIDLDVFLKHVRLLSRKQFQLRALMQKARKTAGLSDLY
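Fluorescence anisotropy tracks displacement of a FITC-tagged PTAP peptide (50 nM) from the Tsg101 binding domain (10 uM), following a 20 min room-temperature incubation at pH 7.5.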
* = called active by the depositor; ? = inconclusive; nt = no result given. Rows were chosen to be rich in hits. Some 3% of all compounds tested hit in one or more screens of this group. Unless noted, the call rests on the fitted dose curve; in most records, active means well fitted curve in the direction sought with a large enough effect; inconclusive means small, poorly fitted or top-dose-only effect, or another doubt; inactive means no such curve, though single readings can be large; an effect the other way counts as inactive or inconclusive. Potency means the concentration at half of the fitted maximal effect.

SMILES	PLK1 PBD inh	USP1 inh	VDR inhibitor	KAT2A inh	TSG101-PTAP inh
CCOC(=O)c1c(O)c(Cl)c(C)[nH]c1=O	27µM*	-6%	5%	-5%	-3%
COc1ccc(NC(=O)CCCN2C(=O)CN(C)C2=O)cc1Cl	1%	-22%	-9%	3%	0%
COc1ccc(C(=O)N2CC(=O)Nc3ccc(C)cc3C2c2ccc(F)cc2)c(OC)c1 (stereo unspecified)	nt	-1%	1%	-2%	nt
CCOC(=O)Cc1csc(NC(=O)NC2(C(F)(F)F)Oc3ccc(Cl)cc3O2)n1 (stereo unspecified)	17µM*	-7%	?	0%	-2%
O=C(Nc1cc(S(=O)(=O)N2CCOCC2)ccc1O)c1ccc2c(c1)S(=O)(=O)c1ccccc1C2=O	11µM*	-20%	?	3%	-3%
COC(=O)C(NS(=O)(=O)c1ccc(C)cc1)c1ccccc1 (stereo unspecified)	-9%	-8%	5%	-3%	-10%
CCCc1nc2c(=O)n(C)c(=O)nc-2n(C)n1	-15%	0.1µM*	-12%	-4%	1%
Cc1noc(NS(=O)(=O)c2ccc(N/C=C\C(=O)c3cccc4ccccc34)cc2)c1C	24µM*	-10%	?	?	-12%
COC(=O)[C@H](COC(C)(C)C)NC(=O)O[C@@H]1C(=O)c2cc(OC)ccc2O[C@H]1c1cccc(OC)c1	nt	nt	8%	nt	nt
O=C(CSc1nc2cccnc2n1Cc1ccccc1)N1CCCC1	30µM*	-4%	?	-6%	4%
CC[C@H](C)[C@@H](NC(=O)O[C@@H]1Cc2cc(OC)ccc2O[C@H]1c1cccc(OC)c1)C(=O)OC	nt	nt	5%	nt	nt
COc1cc(NC(=O)Nc2cccc(-c3noc(C)n3)c2)cc(OC)c1OC	nt	?	7%	-1%	nt
O=C(COc1ccc2ccccc2c1)NN1C(=O)c2ccccc2C1=O	27µM*	5%	-7%	-6%	0%
O=C1C2C3C=CC(C3=C(c3ccccc3)c3ccccc3)C2C(=O)N1Cc1ccccc1 (stereo unspecified)	67µM*	-8%	-5%	-1%	-1%
Cc1ccc(NC(=O)COC(=O)c2ccccc2Nc2ccccc2)cc1	0%	-14%	7%	-8%	-3%
CCOC(=O)/C(=C\c1ccccc1)C(=O)CCN1CCOCC1	6.7µM*	-22%	?	nt	-3%
CC(=O)Nc1ccc(SCC(=O)c2cc(C)n(-c3ccccc3F)c2C)cc1	19µM*	-14%	-18%	-5%	-1%
Cc1ccc(SCc2nc(-c3ccc(C(=O)NCC(C)c4ccccc4)cc3)oc2C)cc1 (stereo unspecified)	nt	-30%	3%	-4%	nt
N#Cc1ccccc1OCc1cn(CC(=O)c2ccc(O)cc2)nn1	24µM*	-31%	?	nt	2%
CC(C)n1c(N)c(C#N)c2ccc([N+](=O)[O-])cc2c1=O	-14%	-16%	-5%	-2%	0%
CCOC(=O)C1CCN(C(=O)COC(=O)c2nc3nc(C)cc(C)n3n2)CC1	-4%	-2%	-4%	-2%	1%
CN(C)C(=O)c1ccc(-c2nccc(Nc3ccc(F)cc3)n2)cc1	nt	nt	50µM*	?	nt
Cc1ccc2c(c1C)NC(=O)CC2c1ccc(Cl)cc1Cl (stereo unspecified)	nt	-30%	-5%	-15%	nt
COc1cccc(C(=O)C(CCC#N)c2ccccc2)c1 (stereo unspecified)	-8%	1%	nt	nt	nt
CCOC(=O)C1=C(c2ccccc2)N=c2s/c(=C\c3ccc(O)cc3)c(=O)n2C1c1cccs1 (stereo unspecified)	23%	28µM*	-9%	-16%	?
SMILES	PLK1 PBD inh	USP1 inh	VDR inhibitor	KAT2A inh	TSG101-PTAP inh
CCCc1nc2ccc(NC(=O)c3cccs3)cc2c(=O)n1Cc1ccccc1Cl	30µM*	-21%	?	-2%	-3%
OCC1O[C@@H](OC2C(O)C(CO)O[C@@]2(CO)O[C@@H]2OC(CO)C(O)C(O)C2O)C(O)C(O)C1O (stereo partly specified)	nt	nt	9%	2%	nt
CCOC(=O)c1cc(-c2ccc(C)cc2)n(CCC(=O)Nc2ccc(C(C)C)cc2)c1C	nt	-34%	4%	-13%	nt
CC(=O)Nc1cccc(NC(=O)Nc2ccc(C)c(Cl)c2)c1	-3%	-12%	2%	14%	-1%
CCOC(=O)c1c(N)sc(-c2ccccc2)c1C	19µM*	-2%	-15%	-7%	-7%
CCOC(=O)CCNCc1ccc(OC)c(OC)c1	24µM*	-24%	?	0%	-2%
COc1cc2oc(=O)c(CC(=O)NCCc3ccccc3)c(C)c2cc1Cl	nt	-21%	-1%	1%	nt
Cc1cccc(N2CCN(C(=S)c3ccc([N+](=O)[O-])cc3)CC2)c1	4.7µM*	-20%	?	-17%	-4%
CC(=O)C1(O)Cc2c(O)c3c(c(O)c2C(OC2CC(N)C(O)C(C)O2)C1)C(=O)c1c(O)cccc1C3=O (stereo unspecified)	nt	nt	1%	-10%	nt
Cn1c(=O)c2cc(C(=O)N3CCN(c4cccc(C(F)(F)F)c4)CC3)sc2c2ccccc21	nt	?	-8%	-7%	nt
COc1ccc(C(=O)C(CCCCC(CN(C)C)C(=O)c2ccc(OC)cc2)CN(C)C)cc1 (stereo unspecified)	0%	-10%	15%	-8%	-3%
O=c1c2ccccc2n2c(=S)[nH]nc2n1-c1ccccc1	21µM*	?	-5%	?	-2%
Cc1ccc2nc(/C(C#N)=C\c3ccc(N4CCOCC4)o3)[nH]c2c1	69%	25µM*	-12%	-10%	?
CCC(C)N(C(=O)CSc1ccc(NC(C)=O)cc1)C1CCS(=O)(=O)C1 (stereo unspecified)	30µM*	-4%	3%	-1%	1%
COc1cccc(CNC(=O)CCCn2c(=O)c3cccn3c3ccc(F)cc32)c1OC	nt	-5%	-2%	-5%	nt
O=C(O)C(c1ccccc1)N1C(=O)/C(=C\c2ccc(-c3ccccc3Cl)o2)SC1=S (stereo unspecified)	?	?	50µM*	?	?
COC(=O)c1c(NC(=O)Cc2ccccc2)sc2c1C(C(=O)OC)CC2 (stereo unspecified)	17µM*	-1%	14%	-12%	-10%
COC(=O)c1ccc(C(=O)OC)c(NC(=O)CSc2cccc[n+]2[O-])c1	24µM*	-23%	-30%	6%	0%
Cc1cccc(N(CC(=O)Nc2ccc(F)cc2)S(C)(=O)=O)c1	-8%	4%	5%	0%	1%
COc1ccc2c(c1)O[C@H](c1ccc3c(c1)OCO3)[C@@H](OC(=O)NS(=O)(=O)c1ccc(C)cc1)C2=O	nt	nt	9%	nt	nt
COc1ccc(OC)c(-n2nnnc2SCC(=O)N2CCN(C(=O)c3ccco3)CC2)c1	17µM*	-1%	71µM*	16%	-2%
Cc1cc(C)cc(NC(=O)CN(c2ccc(F)cc2)S(C)(=O)=O)c1	11µM*	-11%	?	0%	-1%
O=C1NC(=S)N/C1=C/c1cccnc1	24µM*	-19%	-27%	-11%	-3%
